# Source: PubChem BioAssay AID1347430 (National Center for Advancing Translational Sciences (NCATS), 2020)
# The campaign covered roughly 91,000 compounds. About 130 (0.14%) were called active. About 3% were inconclusive and are not listed. Calls follow the shape of the dose curve; as a rule, active = well fitted inhibition curve with a large enough effect; inconclusive = small, poorly fitted or top-dose-only effect; inactive = flat fitted curve, though single readings scatter. What follows is part of a selection rich in actives, with near analogues and random picks from the rest. Entries that show only a call come without a potency.
# Tested on: Uracil-DNA glycosylase
# Experiment: Primary qHTS assay for inhibitors of Activation Induced Cytidine Deaminase (AID): UDG Counterscreen signal; also: nearly all actives have a fitted effect of over 65% in size
# Conditions: FRET deamination/UDG coupled assay, UDG read, 4 h; series mostly up to 115 µM
# Excerpt: Assay Provider (PI) Patricia Gearhart Ph.D.
# National Institute on Aging
# National Institute of Health (NIH), Bethesda, MD
# Assay Provider (PI) Rahul Kohli Ph.D.
# Perelman School of Medicine
# University of Pennsylvania, Philadelphia, PA
# Activation-Induced Deaminase (AID) is a cytosine deaminase which converts cytosine into uracil within stretches of ssDNA. The presence of uracil in DNA initiates a cascade of mutagenic DNA repair to introduce point mutations and DNA double strand breaks. Specific targeting of AID to the immunoglobulin heavy chain loci (Igh) promotes mutagenesis in the antibody variable region for somatic hypermutation (SHM) or switch regions leading to class switch recombination (CSR). However, AID also plays a role in accumulating unnecessary mutations across the genome. Mis-targeting of AID results in the initiation of tumor development and leads to greater drug resistance among cancer cells when continually expressed. To identify an AID inhibitor, a small molecule library will be screened in collaboration with NCATS core facility at NIH. To confirm biological function, inhibitors will be examined in an in vitro murine B-cell activation assay and subsequent secondary validation screens. Top molecules will be further screened to identify inhibitory efficacy against a wild type primary splenocytes assay. Using these approaches, we hope to identify a small molecule with great efficacy and low toxicity for use as a molecular probe to further characterize AID's intricacies, or even as a therapeutic.
# A FRET based analysis of cytosine deamination, was developed to identify potential inhibitors of AID catalytic activity. This screen has two signal output, Read 1 evaluates the AID inhibition response. The second readout (Read 2) evaluates UDG response and is uses as a counterscreen to exclude false positive inhibitors. Inhibition in AID and inactivity in the UDG signal is the desired outcome for this assay.
# SEQUENCE No. (e.g., 1, 2, 3, etc.); […] (e.g., Cells, Incubation, Reagent, etc.); VALUE; DESCRIPTION
# 1a; Reagent; 3 uL; [4/3x] 1 uM AID/2.67 U/mL UDG
# 1b; Reagent; 3 uL; 2 U/mL UDG
# 1c; Reagent; 3 uL; 1 uM AID
# 2a; Compound; 46 nL; Follow-up plates (0.64 uM - 10 mM)
# 2b; Control; 46 nL; ATA ([…] - 10 mM)
# 3; Time; 10 min; incubation at room temperature
# 5; Time; 4 hr; incubation at room temperature
# 6; Reagent; 4 uL; [2x] 250 mM NaOH
# 7; Time; 15 sec; centrifuge at 1000 rpm
# 8; Time; 30 min; incubation at room temperature
# 9a; Detection; fluorescence (Read 1: AID); EnVision (PerkinElmer) plate reader, 540 excitation and 590 emission filters
# 9b; Detection; fluorescence (Read 2: UDG); EnVision (PerkinElmer) plate reader, 560 excitation and 665 emission filters
# NOTES (numbers refer to sequence above)
# 1a; Reagents were dispensed in a medium-binding black solid-bottom Greiner plates (789176F) using a BioRptr liquid dispenser. Dispense 3 uL of [4/3x] 1 uM AID (provided by Kohli lab) and [4/3x] 2 U/mL UDG (NEB M0280L) into columns 1, 2, 5 to 48.
# 1b; Dispense 3 uL of [4/3x] 2 U/mL UDG into column 3.
# 1c; Dispense 3 uL of [4/3x] 1 uM AID into column 4.
# 2a; Compound (7-points [uM] (0.64; 3.2; 16; 80; 400; 2,000; 10,000; 20,000) double pin-transferred (Dip Factor = 2) using the Kalypsys (Wako USA) pintool equipped with a 1536 pinhead for a final concentration range of 7.32 nM - 114 uM.
# 2b; 10 mM Aurintricarboxylic Acid (Sigma A1895) (ATA, 8-point, n = 2, 1:2.5 dilution in column 2) double pin-transferred (Dip Factor = 2) using the Kalypsys (Wako USA) pintool equipped with a 1536 pinhead for a [final] range of 186 nM - 114 uM.
# 3; Room temperature incubation.
# 4; Dispense 1 uL of substrate mixture from the Kohli lab [4x] […] DJC20 and [4x] 250 nM DJC23 into columns 1 to 48 .
# 5; Room temperature incubation.
# 6; Dispense 4 uL of substrate mixture [2x] 250 mM NaOH into columns 1 to 48.
# 7; Centrifugation step to remove bubbles.
# 8; Room temperature incubation
# 9a; Fluorescence signal (column label AID) was read using the EnVision plate reader. […]
# Potency is read from the fitted curve at half-maximal effect.
row,SMILES,Potency
1,CCN(CC)S(=O)(=O)c1cc(NC(=O)c2n[nH]c3ccccc23)ccc1C,inactive
2,Cc1ccc2c(COC(=O)C3CCCO3)cc(=O)oc2c1C (stereo not given),inactive
3,Cc1[nH]c2ccccc2c1/C=N/c1sc2c(c1C#N)CCC(C)C2 (stereo not given),inactive
4,CNC(=S)NNC(=O)c1cccc(C)c1,inactive
5,CCN(C(=O)COc1ncnc2c(Cl)cc(Cl)cc12)c1ccccc1,inactive
6,O=[N+]([O-])c1cc(S(=O)(=O)Nc2ccccc2NS(=O)(=O)c2cccs2)ccc1Cl,inactive
7,COC(=O)CNC(=O)/C(C)=C/c1ccccc1,inactive
8,Cc1ccc(C)c(OCc2ccc(-c3nc(C#N)c(NC(C)C)o3)o2)c1,70.8 µM (active)
9,O=C(O)C(Sc1ccc2ccccc2n1)c1ccccc1 (stereo not given),inactive
10,CCCCNC(=O)CCc1c[nH]c2ccccc12,inactive
11,Cc1ccc(-n2c(SCC(=O)Nc3cccc(F)c3)nc3c(=O)[nH]cnc32)cc1,inactive
12,CC(C)(C)c1nc2cc(NC(=O)c3ccc[nH]c3=O)ccc2o1,inactive
13,O=C(NC1CCCC1)C1CC=CCC1c1nc2ccccc2s1 (stereo not given),inactive
14,O=C(OCC(=O)c1cccs1)c1cccc(O)c1,inactive
15,Cc1cn2c(=O)cc(COC(=O)COc3ccccc3)nc2s1,inactive
16,COc1ccc2c(CCNC(=O)CCNc3nc(Cl)nc4nc[nH]c34)c[nH]c2c1,inactive
17,CC1CCC(NC(=O)/C=C/c2ccc(C(=O)NC3CC3)cc2)CC1 (stereo not given),inactive
18,CCCCNc1nc2c(c(=O)[nH]c(=O)n2C)n1CC(O)COC(C)C (stereo not given),inactive
19,COCCNC(=S)NNC(=O)Cc1ccc(OC)c(OC)c1,inactive
20,C=CCn1c(SC(C)C(=O)OC)nc2c1c(=O)[nH]c(=O)n2C (stereo not given),inactive
21,COc1ccc2c(c1)c(N1CCCC1=O)c(C(=O)Nc1ccc(OC)c(Cl)c1)n2C,inactive
22,O=C1C(O)=C(c2ccccc2)C(c2ccccc2)N1Cc1ccccn1 (stereo not given),inactive

row,SMILES,Potency
1,COC(=O)Cn1cnc2c(sc3nc(C4CCCCC4)c4c(c32)CCC4)c1=O,inactive
2,CCCCc1c/c(=N\O)oc2cc3occ(C)c3cc12,inactive
3,Cc1ccccc1C(=O)c1cc2ccccc2o1,inactive
4,Cc1ccc2cccc(NC(=O)c3ccccc3C)c2n1,inactive
5,O=C(C1=COCCO1)N1CCN(c2ccccc2)CC1,inactive
6,CC(=O)NCc1ccc(C(=O)COc2ccc(C(C)=O)cc2)cc1,inactive
7,CC(C)CCNC(=O)COC(=O)c1cc(-c2ccco2)nc2ccccc12,inactive
8,CN(C)C1(c2nnnn2-c2cccc(C(F)(F)F)c2)CCCC1,inactive
9,COc1ccccc1NC(=O)CSc1nc2c(=O)[nH]cnc2n1-c1ccccc1,inactive
10,O=C(NC1C2CC3CC(C2)CC1C3)c1cccc(Br)c1 (stereo not given),inactive
11,CCCNc1c(NC(=O)C(C)C)c(=O)oc2ccccc12,inactive
12,COc1cc(SC)ccc1C(=O)Oc1cccc(F)c1,inactive
13,O=S(=O)(Cc1nnnn1-c1ccccc1)c1ccccc1,inactive
14,CCN(CC)C(=O)CNC(=O)c1cc2ccccc2c(OC)n1,inactive
15,COc1ccc(NC(=O)COc2ccc(F)cc2)c2cccnc12,inactive
16,COCCn1c(C)cc(C(=O)C(=O)Nc2nnc(COc3cc(C)ccc3C)s2)c1C,inactive
17,OC(Cc1c[nH]c2ccccc12)(c1ccccc1)c1ccccc1,inactive
18,CCCc1ccc(OC(=O)c2ccc3c(c2)-c2ccccc2C3=O)cc1,inactive
19,N#Cc1ccccc1-n1ccnc1,inactive
20,CC(=O)Nc1ccc(NC(=O)Nc2ccccc2Cl)cc1,inactive
21,CC1(C)Cc2c(sc(NC(=O)C(N)=O)c2C#N)CO1,inactive
22,Cc1ccc(-c2cnc3ccccc3n2)c(C)c1,inactive

row,SMILES,Potency
1,N#Cc1ccc(CNc2cc(Cl)ccc2Cl)cc1,inactive
2,Cc1ccc(C(=O)NC(C)C)c(Cl)c1,inactive
3,Ic1nc[nH]c1I,inactive
4,O=C(Nc1cc(C(F)(F)F)ccc1Cl)c1c(F)cccc1F,inactive
5,CCCCCCCCOC(=O)/C(C#N)=C/c1ccc(-c2cccc(C(F)(F)F)c2)o1,inactive
6,Cc1cccc(NS(=O)(=O)c2ccc(C)c(C(=O)NCC(c3ccccc3)N(C)C)c2)c1 (stereo not given),inactive
7,CN(/C=C/[N+](=O)[O-])c1ccccc1,inactive
8,Cc1cc(C(=O)O)cc(S(=O)(=O)Nc2ccc(Cl)c3cccnc23)c1C,inactive
9,CC(OC(=O)c1cc(=O)c2ccccc2o1)C(=O)Nc1cc(C(F)(F)F)ccc1Cl (stereo not given),inactive
10,COc1ccc(CCN2CNc3c(c(=O)[nH]c(=O)n3-c3ccccc3Cl)C2)cc1OC,inactive
11,Cc1csc(SCCCOc2ccc(C#N)cc2)n1,inactive
12,C=CCNC(=O)NC(=O)CN(C)Cc1ccc(-c2ccc(Br)cc2)o1,inactive
13,CC(C)CNC(=O)CSc1nnc(COc2ccccc2Cl)o1,inactive
14,COc1ccc(C(=O)/C(C#N)=C\c2ccccc2OC(F)F)cc1,inactive
15,O=C1/C(=C/c2cccc(Br)c2)CCc2ccccc21,inactive
16,CS(=O)(=O)Cc1cccc(C(=O)NCc2ccccc2F)c1,inactive
17,COc1ccc(NS(=O)(=O)c2ccc(N3C(=O)C(C)CS3(=O)=O)cc2)cc1Cl (stereo not given),inactive
18,CCC(NC(=O)C1CC1)c1ccccc1 (stereo not given),inactive
19,CCCCC(CC)CNc1ncnc2sccc12 (stereo not given),inactive
20,CCCN1C=NS(=O)(=O)c2cc(C(=O)NC(C)(C)C)ccc21,inactive
21,O=C(CSc1nc2ccccc2nc1Cc1ccccc1)N1CCCCC1,inactive
